Measurements reported in PubChem BioAssay AID651953 (The Scripps Research Institute Molecular Screening Center, 2012).
Hit rate of the full screen: of about 2,400 compounds, about 430 (18%) were called active. A selection follows. A number with no mark means an inactive call. No stated cut-off is given here; in the data, active means activation above about 12%; inactive means the rest.

Experiment: nonspecific calcium signal increase, Ga16 cells – cell-based, fluorescence, counter-screen for TAAR1 antagonist project (AID 651953);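 further: 0% = vehicle wells and 100% = saturating stimulus response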
Conditions: Ga16-expressing cells, agonist counterscreen, at 3 µM, active compounds read high

SMILES	activation
C/C(=N\Nc1ncc(Cl)cc1Cl)c1ccc(S(=O)(=O)NCc2ccco2)cc1	0.19%
CCOc1cc(/C=N/NC(=O)c2cc(-c3ccccc3)nc3ccccc23)ccc1O	7.59%
COC(=O)C1=C(C)N(Cc2ccc(F)cc2)C(=S)NC1c1cccc(Cl)c1 (centres undefined)	2.63%
COc1ccc(C(=O)Nc2cccc(NC(=O)c3ccc(OC)cc3OC)n2)c(OC)c1	8.74%
CC(C)(C)OC(=O)NCCCCCNC(=O)c1nc[nH]c1C(=O)NCc1ccccc1	7.75%
COc1cc2ccccc2cc1C(=O)Nc1ccc(NC(=O)c2cccs2)cc1	7.21%
C=CCn1c(SCc2cccc(F)c2)nc2cc(C(=O)N3CCC(C(N)=O)CC3)ccc2c1=O	10.2%
CSCCC(NC(=O)COc1ccccc1)C(=O)OCCOc1ccc(Br)cc1 (centres undefined)	4.3%
O=C(Oc1ccc(-c2nnco2)cc1)c1ccc(F)c(S(=O)(=O)N2CCOCC2)c1	11.4%
CC(=O)N1CCN(C(=O)c2cc(-c3ccc(Cl)s3)nc3ccccc23)CC1	11.8% (active)
Cc1cccc(C)c1NC(=O)CNC(=O)C1CCCC1	2.04%
COc1ccc2[nH]c(=O)c(CN(Cc3cccnc3)S(=O)(=O)c3ccccc3F)cc2c1	9.12%
O=C(COC(=O)CCCSc1nc2ccccc2[nH]1)Nc1ccc(Oc2ccccc2)cc1	8.31%
C=CCc1cc(S(=O)(=O)c2ccc(O)c(CC=C)c2)ccc1O	3.77%
Cc1cccc(NC(=O)c2nc[nH]c2C(=O)NCC(=O)OCc2ccccc2)c1	4.58%
O=C(Nc1ccccc1-c1nnn(CC(=O)N2CCN(c3ccccc3)CC2)n1)c1cccs1	8.25%
Nc1nonc1-n1nnc(C(=O)N/N=C/c2c[nH]c3ccccc23)c1-c1ccccc1	6.4%
O=S1(=O)c2c(cccc2N2CCCCC2)O[C@H](COCc2ccccc2)CN1C1CC1	2.53%
O=C(COC(=O)c1c2c(nc3ccccc13)CCCC2)c1ccc(Br)s1	2.67%
COc1ccc(CCNC(=O)C(=O)NCC2OCCN2S(=O)(=O)c2ccc(OC)c(C)c2)cc1 (centres undefined)	7.62%
COC(=O)c1sccc1NC(=O)c1cc(OC)c(OC)c(OC)c1	5.58%

SMILES	activation
COc1ccc(Cl)cc1NC(=O)CCS(=O)(=O)c1cc2c(cc1C)NC(=O)CO2	8.26%
COc1ccc(C2=NOC(Cn3nc(C(=O)NCc4ccc5c(c4)OCO5)cc3-c3ccccc3)C2)cc1 (centres undefined)	7.98%
CCOC(=O)C1=C(NC(=S)NC(=O)c2ccccc2)c2ccccc2CC1(C)C	11.8% (active)
O=C(O)c1ccc(NC(=O)c2cn(-c3ccccc3)nc2-c2ccc(Cl)cc2)cc1	3.12%
C[C@@H]1CN([C@@H](C)CO)S(=O)(=O)c2ccc(C#Cc3cccc(F)c3)cc2O[C@H]1CN(C)S(=O)(=O)c1cn(C)cn1	13.6% (active)
Cc1ccc(-n2c(C)cc(/C=N\NC(=O)CC(=O)NC(C)C)c2C)cc1	8.51%
Fc1ccc(/C=N/Nc2nc(-c3cccnc3)nc3ccccc23)cc1	5.53%
Cc1ccc(NC(=O)c2ccc(CSc3ncnc4nc[nH]c34)cc2)c(C)c1	7.81%
Cn1c2ccccc2c(=O)c2c(=O)n(Cc3ccco3)c(COc3ccccc3)nc21	11.7% (active)
COc1ccc(NC(=O)c2cc(-c3ccc(C)o3)nc3ccccc23)cc1	8.64%
CCC(=O)Oc1cccc(C(=O)Nc2ccc(-c3nnc(-c4ccco4)o3)cc2)c1	4.99%
Cc1ccc2c(c1)N(CC(=O)NCCc1ccc(Cl)cc1)C(=O)c1cccnc1O2	8.82%
NNC(=O)CNC(c1ccccc1)c1cc(Cl)ccc1NC(=O)c1ccccc1 (centres undefined)	9.38%
OC(c1ccccc1)(c1ccccc1)C1CCN(CCCOc2ccc(-c3ccsc3)cc2)CC1	17.6% (active)
COc1ccc(S(=O)(=O)N2CCCC(C(=O)Nc3ccc(NC(=O)c4ccccn4)cc3)C2)cc1 (centres undefined)	9.11%
Cc1cccc(NC(=O)c2ccc(COc3ccccc3[N+](=O)[O-])o2)n1	4.04%
Cc1nn(-c2ccccc2)c(C)c1NC(=O)COC(=O)c1cc(Cl)ccc1O	11.4%
Cc1ccc(C)c(N2CCN(C(=O)CCCCCn3c(=S)[nH]c4ccc(N5CCOCC5)cc4c3=O)CC2)c1	8.79%
COc1ccc(CN(C)C(=O)c2cc(-c3ccc(C)cc3C)nc3ccccc23)c(OC)c1OC	11.6% (active)
Clc1ccc(Nc2ncnc3c2nnn3Cc2ccccc2)cc1	3.96%
COc1ccc(C(=O)Oc2ccc(-c3nnco3)cc2)cc1S(=O)(=O)N1CCOCC1	8.48%

SMILES	activation
COc1ccc(/C=C/C(=O)Nc2ccc(C34CC5CC(CC(O)(C5)C3)C4)cc2)cc1OC	11.4%
COc1ccc(-c2cc(C(=O)N(C)Cc3ccccc3)c3ccccc3n2)cc1	4.97%
C=CCC[C@@H](Cc1ccc(F)cc1)C(=O)O[C@H](CNC(=O)[C@H](CC=C)CC(=O)N(CCO)Cc1ccccc1)c1ccccc1	5.79%
O=C(OCC(=O)N(CCc1ccccc1)Cc1ccccc1)c1ccccc1[N+](=O)[O-]	9.58%
O=C(NCCN1C(=O)S/C(=C\c2cccnc2)C1=O)c1ccc(S(=O)(=O)N2CCCC2)cc1	2.99%
COc1ccc(-c2nn(-c3ccccc3)cc2C(=O)Nc2nccs2)cc1OC	7.16%
CSc1ncnc2c1ncn2CC(=O)C1CCC2C3CCC4=CC(=O)CCC4(C)C3CCC12C (centres undefined)	15.7% (active)
O=C(NCc1ccc2c(c1)OCO2)c1c(-c2ccsc2)sc2ccccc12	3.18%
COC(=O)Cc1nnn2c1[C@H](C)[C@H](c1ccccc1[N+](=O)[O-])OCC2	-1.09%
COc1ccc(CCNC2=C(Cl)C(=O)N(Cc3ccccc3)C2=O)cc1OC	10.4%
CC(C)N(Cc1ccccc1)C(=O)COC(=O)c1ccccc1SCC(=O)N1CCCC1	8.17%
COc1ccc(-c2cc(C(=O)Nc3ccccc3O)c3ccccc3n2)cc1	10.9%
Oc1ccc(/C=N/Nc2nc(-c3ccccc3F)nc3ccccc23)c(O)c1	11.9% (active)
CC(=O)OCCN(CCCn1c(-c2ccncc2)nc2ccccc21)c1nc(-c2ccc(C)cc2)cs1	12.8% (active)
COc1ccc(N(CC(=O)N/N=C/c2cccs2)S(=O)(=O)c2ccc(OC)c(OC)c2)cc1	8.47%
COc1ccc(NC(=O)C2CCCN(S(=O)(=O)c3cccc4cccnc34)C2)cc1OC (centres undefined)	7.3%
COc1cc(OC)cc(C(=O)OCC(=O)Nc2sccc2C(N)=O)c1	13.5% (active)
CC(C)Oc1cc(F)ccc1-c1cc(C(=O)Nc2ccc(F)cc2)[nH]n1	5.64%
COc1cc(SC#N)ccc1N=Cc1c(C)[nH]n(-c2ccc(C)cc2)c1=O	7.36%
COC(=O)[C@@]1(Sc2ccc(C)cc2)CC(=O)N(c2cccc(SC)c2)[C@@H]1c1ccccc1	7.65%
CC(=O)Nc1ccc(NC(=O)COC(=O)C2CCC(C(C)(C)C)CC2)cc1 (centres undefined)	12.5% (active)

SMILES	activation
CCOc1ccc(N2CC(C(=O)N/N=C/c3sccc3C)CC2=O)cc1 (centres undefined)	1%
COc1ccc(S(=O)(=O)N(CC(=O)NCc2ccco2)c2ccc(F)cc2)cc1	7.35%
Cc1ccccc1NC(=O)Cc1nc(COC(=O)C(C)(C)Oc2ccc(Cl)cc2)cs1	7.78%
CSc1nc(-c2ccccc2)nc(C(Cl)Cl)n1	2.33%
Cc1cc(Br)ccc1NC(=O)c1cnc(N2CCN(c3ccccn3)CC2)c2ccccc12	7.37%
COc1ccc(C(=O)Nc2ccccc2C(=O)N/N=C/c2ccc(O)c(OC)c2)cc1	7.09%
Cc1cc(C(C)(C)C)oc1C(=O)N(CC(=O)NC1CCCC1)Cc1ccc(Cl)cc1	13.9% (active)
O=C(CCc1ccccc1)Nc1cccc(-c2nnc(-c3ccco3)o2)c1	11%
O=c1[nH]c(CSc2ncc(-c3ccc(F)cc3)n2Cc2ccco2)nc2ccccc12	9.09%
O=C(NCC1CCCO1)c1cc2c([nH]c3ccccc32)c(-c2ccc(F)cc2)n1 (centres undefined)	6.43%
CCc1ccc2c(c1)NC(=O)C2(C)Cc1ccc(OC(F)(F)F)cc1 (centres undefined)	14.4% (active)
Cc1ccc(SCc2c(C(=O)N/N=C/c3cccnc3)nnn2-c2nonc2N)cc1	17.4% (active)
Cc1onc(-c2c(F)cccc2Cl)c1C(=O)Nc1cccc(S(=O)(=O)N2CCCCC2)c1	9.53%
C[C@H](NC(=O)c1nc[nH]c1C(=O)NCC(=O)OC(C)(C)C)C(=O)OCc1ccccc1	6.84%
O=C(Nc1ccc(-c2nnc(-c3ccccc3)o2)cc1)c1ccc(Br)o1	1.44%
CCOC(=O)C1C(c2ccc(OC)c(OC)c2)c2c([nH][nH]c2=O)CC1(C)O (centres undefined)	3.55%
CSC(=S)N/N=C/c1c[nH]c2ccccc12	6.16%
O=C(N/N=C/c1ccc(OC(=O)c2ccccc2Cl)cc1)c1ccc(O)cc1	8.92%
N#Cc1cccc(NC(=O)COC(=O)c2ccccc2C(=O)c2ccc(Cl)c([N+](=O)[O-])c2)c1	10.4%
O=C(N/N=C/c1ccc(Cl)c(Cl)c1)c1ccc2nc[nH]c2c1	7.7%
O=C(COC(=O)c1ccccc1SCC(=O)N1CCCC1)Nc1ccccc1OC(F)F	9.11%
